# Laboratory results: PubChem BioAssay (Tox21)
# Active and inactive are the calls of the source. The call rests on the fitted dose curve; in most records, active means well fitted curve in the direction sought with a large enough effect in the repeat runs; inconclusive means weak or mixed curves; inactive means flat fitted curve, though single readings scatter.
# Test: qHTS assay to test for compound auto fluorescence at 460 nm (blue) in HEK293 cells (AID 720678)
# Settings: blue autofluorescence 405/460 nm; series mostly up to 91.3 µM; fluorescence, % of triamterene: at the top concentration
# Outline: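 Cells were seeded and left to adhere for 4-5 hr at 37C. Compounds were then pin-transferred. After an overnight incubation at 37C under 5% CO2, intrinsic fluorescence at 405/460 nm was measured and referenced to triamterene.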
# On the % scale 0 is the no-effect control and ±100 the full control effect.
row,SMILES,"fluorescence, % of triamterene"
1,C=CCCCCCCCCCCCCCC,0.0937% [at 18.6 µM] (inactive)
2,N#CC1(N)CCCCC1,-0.0311% [at 95.7 µM] (inactive)
3,CN(C)c1ccncc1,0.13% (inactive)
4,BrCCOc1ccccc1,0.0905% (inactive)
5,O=C1CC2(CCCC2)CC(=O)N1CCNCC1COc2ccccc2O1 (stereo unspecified),0.0809% [at 46 µM] (inactive)
6,CCOC(=O)c1ccc(N(C)C)cc1,0.238% (inactive)
7,N=C(N)N1CCc2ccccc2C1,0.0039% [at 46 µM] (inactive)
8,CNC(C)=O,0.0101% (inactive)
9,C=CCN(CC=C)CC=C,-0.185% (inactive)
10,CCCCN1C(=O)c2ccccc2C1=O,0.11% [at 95.7 µM] (inactive)
11,COc1cc(NS(=O)(=O)c2ccc(N)cc2)ncn1,-0.148% [at 18.6 µM] (inactive)
12,NNC(=O)CCCCC(=O)NN,1.32% (inactive)

# Test: qHTS assay to test for compound auto fluorescence at 590 nm (red) in HEK293 cells (AID 720679)
# Settings: red autofluorescence 540/590 nm; series mostly up to 91.3 µM; fluorescence, % of fluorescent control: at the top concentration
# Outline: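 Each well held 2,000 HEK293 cells in medium containing 10% dialyzed FBS. Following 4-5 hr attachment at 37C, 23 nL test compound or DMSO was added; plates sat overnight, and red fluorescence (540/590nm) was recorded.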
row,SMILES,"fluorescence, % of fluorescent control"
1,CC/C=C/CCCCCCCCCCOC(C)=O,0.214% (inactive)
2,Cc1ccc(Br)cc1,0.101% (inactive)
3,O=C(O)/C=C(\CC(=O)O)C(=O)O,-0.207% [at 46 µM] (inactive)
4,C=CCON/C(CCC)=C1\C(=O)CC(C)(C)C(C(=O)OC)=C1O,0.196% (inactive)
5,CCOc1ccccc1OCCN[C@H](C)Cc1ccc(OC)c(S(N)(=O)=O)c1,0.0287% [at 46 µM] (inactive)
6,CCCCCCCCCCCCCCBr,-0.173% [at 95.7 µM] (inactive)
7,CCN1CCN(C(=O)N[C@@H](C(=O)N[C@@H]2C(=O)N3[C@@H]2SC(C)(C)[C@H]3C(=O)O)c2ccccc2)C(=O)C1=O,-0.284% [at 46 µM] (inactive)
8,CCCCNCC,-0.215% (inactive)
9,C[Si](C)(C)O[Si](O)(O)O,-0.668% (inactive)
10,O=C(CCBr)N1CCN(C(=O)CCBr)CC1,0.182% [at 46 µM] (inactive)
11,Cc1ccccc1OCC(=O)O,-0.17% (inactive)
12,C/C(=N\O)c1ccc(OCC(=O)N2CCCCC2)cc1,-0.0764% [at 46 µM] (inactive)
13,CC/C=C\CCCCCCCCCCOC(C)=O,0.164% (inactive)
14,COCc1nnc(-c2ccc[n+]([O-])c2)n1-c1c(Cl)c(Cl)cc2[nH]c(=O)c(=O)[nH]c12,-0.318% (inactive)
15,CC1(C)S[C@@H]2[C@H](NC(=O)Cc3ccccc3)C(=O)N2[C@H]1C(=O)O (tested in a mixture with another compound),-0.0278% [at 46 µM] (inactive)
16,CC1=C(O)C(=O)CO1,-0.153% (inactive)
17,CC(C)C(C)C,0.21% (inactive)
18,O=C(O)Cc1c(Cl)ccc(Cl)c1Cl,0.0319% (inactive)

row,SMILES,"fluorescence, % of fluorescent control"
1,CCC(=O)OCCOc1ccccc1,0.205% (inactive)
2,N=C(N)S(=O)O,0.0157% (inactive)
3,CC(C)(C)C(=O)CCc1ccc(Cl)cc1,-0.151% (inactive)
4,CC[C@@]1(c2ccccc2)NC(=O)N(C)C1=O,-0.236% [at 46 µM] (inactive)
5,CCCCCCCCS(=O)(=O)O,0.0439% (inactive)
6,C=CCCCCCCCCCCCCCC,0.0885% [at 18.6 µM] (inactive)
7,N#CC1(N)CCCCC1,-0.0924% [at 95.7 µM] (inactive)
8,CN(C)c1ccncc1,0.385% (inactive)
9,BrCCOc1ccccc1,0.0138% (inactive)
10,O=C1CC2(CCCC2)CC(=O)N1CCNCC1COc2ccccc2O1 (stereo unspecified),0.0345% [at 46 µM] (inactive)
11,CCOC(=O)c1ccc(N(C)C)cc1,0.476% (inactive)
12,N=C(N)N1CCc2ccccc2C1,-0.184% [at 46 µM] (inactive)
13,CNC(C)=O,0.0713% (inactive)
14,C=CCN(CC=C)CC=C,-0.0945% (inactive)
15,CCCCN1C(=O)c2ccccc2C1=O,-0.883% [at 95.7 µM] (inactive)
16,COc1cc(NS(=O)(=O)c2ccc(N)cc2)ncn1,0.185% [at 18.6 µM] (inactive)
17,NNC(=O)CCCCC(=O)NN,0.182% (inactive)

# Test: qHTS assay to test for compound auto fluorescence at 535 nm (green) in HEK293 cells (AID 720680)
# Settings: green autofluorescence 485/535 nm; series mostly up to 91.3 µM; fluorescence, % of fluorescein: at the top concentration
row,SMILES,"fluorescence, % of fluorescein"
1,CC/C=C/CCCCCCCCCCOC(C)=O,0.108% (inactive)
2,Cc1ccc(Br)cc1,0.0338% (inactive)
3,C=CCON/C(CCC)=C1\C(=O)CC(C)(C)C(C(=O)OC)=C1O,-0.114% (inactive)
4,CCOc1ccccc1OCCN[C@H](C)Cc1ccc(OC)c(S(N)(=O)=O)c1,0.0938% [at 46 µM] (inactive)
